Assay results published in PubChem BioAssay AID493049 (Broad Institute, 2011).
Results with a measured potency or affinity are listed apart. Activity calls are given as the source filed them.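 How the source made its calls: active means viability loss with half-max dose at or under ten times the top valid dose tested; inconclusive means flat 30 to 70% loss, or poor curve fit; inactive means flat within 30%, weak potency, or gain.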

Experiment: DRD BJ cell killing, Ras synthetic lethality – DRD BJ fibroblasts, HRASV12, dry powder, dose response (AID 493049)
Settings: DRD engineered BJ fibroblasts (HRASV12) viability, Alamar Blue, 48 h; series mostly up to 45 µM; activity change, negative = viability loss: at the top concentration

Row | Compound | activity change, negative = viability loss
1 | O=C(c1[nH]ncc1[N+](=O)[O-])N1CCN(C(c2ccccc2)c2ccccc2)CC1 | -3.84% (inactive)
2 | COc1ccc(N(C(=O)[C@@H](C)Cl)C(C(=O)NCCc2ccccc2)c2cccs2)cc1Cl (stereo partly specified) | -1.66% (inactive)
3 | COc1ccc(N(C(=O)CO)C(C(=O)NCCc2ccccc2)c2cccs2)cc1Cl (stereo unspecified) | 2.17% (inactive)
4 | COCC(=O)N(c1ccc(OC)c(Cl)c1)C(C(=O)NCCc1ccccc1)c1cccs1 (stereo unspecified) | -0.438% (inactive)
5 | COc1ccc(N(C(=O)CSc2ncccn2)C(C(=O)NCCc2ccccc2)c2cccs2)cc1Cl (stereo unspecified) | -2.6% [at 38 µM] (inactive)
6 | CCC(=O)N(c1ccc(OC)c(Cl)c1)C(C(=O)NCCc1ccccc1)c1cccs1 (stereo unspecified) | -1.22% (inactive)
